# Reference: PubChem BioAssay (NCI)
# This is part of a sample that, as a whole, favours compounds with a hit. Of some 79,000 tested, about 15% had one in any assay. Unmarked numbers belong to inactive results. Active and inactive are the calls of the source. Cut-off read from the data, not from the text of the source: active = growth inhibition above about 70%; inactive = the rest.
# What was measured:
# [1] = NCI Yeast Anticancer Drug Screen. Data for the rad50 strain (AID 155);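 note: 0% = growth of vehicle-only cultures of the same strain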; details: S. cerevisiae rad50 strain growth inhibition, stronger effect = higher value
# In short: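 Yeast carrying a defined DNA repair defect were exposed to test compounds, and growth was compared with vehicle-treated controls to give percent inhibition.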
# [2] = NCI Yeast Anticancer Drug Screen. Data for the mec2-1 strain (AID 157); details: S. cerevisiae mec2-1 strain, stronger effect = higher value
# In short: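 Cells of the genetically defined mec2-1 yeast strain are incubated with test compound. Inhibition of growth is calculated against vehicle-treated controls.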
# [3] = NCI Yeast Anticancer Drug Screen. Data for the sgs1 mgt1 strain (AID 161);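 note: 0% = growth of cultures given vehicle only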; details: S. cerevisiae sgs1 mgt1 strain, stronger effect = higher value
# In short: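 Mutant yeast exposed to compound; growth scored against vehicle-only wells.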
# [4] = NCI Yeast Anticancer Drug Screen. Data for the cln2 rad14 strain (AID 165);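 note: 0% = growth equal to vehicle treated cultures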; details: S. cerevisiae cln2 rad14 strain, stronger effect = higher value
# In short: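 The screen exposed genetically defined yeast (cln2 rad14) to test compounds and scored growth inhibition relative to vehicle-treated controls.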
# [5] = NCI Yeast Anticancer Drug Screen. Data for the bub3 strain (AID 167); details: S. cerevisiae bub3 mutant strain, stronger effect = higher value
# In short: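 Compounds were applied to a genetically altered yeast strain carrying a cell-cycle control defect. Growth inhibition was scored against vehicle-treated controls.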
# [6] = NCI Yeast Anticancer Drug Screen. Data for the mlh1 rad18 strain (AID 175); details: S. cerevisiae mlh1 rad18 strain growth inhibition, stronger effect = higher value
# In short: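 Compound-treated yeast growth, normalised to vehicle controls. Strain bears defined DNA repair mutations.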
# [7] = at 5.0 µM (retest, dose inferred, filed as 0.5)
# [8] = at 50.0 µM (retest, dose inferred, filed as 5.0)
Compound,"growth inhibition [1, 7] [%]","growth inhibition [1, 8]",growth inhibition ([1]; at 50.0 µM),"growth inhibition [2, 7] [%]","growth inhibition [2, 8]",growth inhibition ([2]; at 50.0 µM),"growth inhibition [3, 7] [%]","growth inhibition [3, 8]",growth inhibition ([3]; at 50.0 µM),"growth inhibition [4, 7] [%]","growth inhibition [4, 8]",growth inhibition ([4]; at 50.0 µM),"growth inhibition [5, 7] [%]","growth inhibition [5, 8]",growth inhibition ([5]; at 50.0 µM),"growth inhibition [6, 7] [%]","growth inhibition [6, 8]",growth inhibition ([6]; at 50.0 µM)
O=C(CCl)Nc1cc(Cl)ccc1Cl,2,23%,37.5%,-20,26%,30.8%,6,30%,43.4%,5,20%,18.1%,10,83% (active),84.6% (active),2,18%,4.8%
CCOC(=O)C1SC(=Nc2cccc(Cl)c2C)N=C1C (configuration not stated),22,83% (active),85.3% (active),24,72% (active),88.1% (active),23,91% (active),82% (active),27,73% (active),86% (active),34,88% (active),89.4% (active),38,91% (active),86.2% (active)
COc1ccc(Cc2nncc3ccccc23)cc1OC,-4,84% (active),91.2% (active),1,83% (active),96.5% (active),-3,92% (active),95.3% (active),1,83% (active),72.2% (active),1,90% (active),96% (active),-4,93% (active),95.7% (active)
NC(=Nc1ccccc1)SCc1ccc([N+](=O)[O-])cc1,47,67%,30.2%,51,78% (active),43%,13,71% (active),57.2%,52,76% (active),16.8%,29,76% (active),70.5% (active),43,70% (active),19.4%
CCc1ccc(/C(C)=N/NC(N)=S)cc1,-4,89% (active),53.6%,-4,95% (active),19.9%,3,91% (active),42.8%,-18,74% (active),54.8%,-9,92% (active),34.8%,-2,93% (active),74.5% (active)
COc1c(O)cc2c(c1O)C(=O)C1=C(CCCC1)C2=O,-4,63%,47.1%,2,49%,22.2%,4,88% (active),62.1%,-5,22%,38.9%,11,80% (active),65%,2,70% (active),21.3%
O=C1CSC(c2ccc(Cl)cc2)N1c1ccc(-c2ccc(-n3c(-c4ccccc4)nc4ccccc4c3=O)cc2)cc1 (configuration not stated),-6,84% (active),69.4%,2,63%,47.2%,9,65%,84.2% (active),-11,50%,26.9%,-4,95% (active),84.8% (active),-10,94% (active),87.5% (active)
CCCCCCCn1ccnc1NCCCCCCCCCCNc1nccn1CCCCCCC,-3,98% (active),99.3% (active),-5,98% (active),99.6% (active),-6,99% (active),47.4%,-4,98% (active),93.9% (active),1,98% (active),94.5% (active),-1,98% (active),98.9% (active)
O=C1c2ccccc2C(=O)c2c(NCCNCCO)ccc(O)c21,37,93% (active),85% (active),19,94% (active),84.7% (active),51,91% (active),86.5% (active),53,60%,49.7%,44,86% (active),85.3% (active),24,88% (active),85.8% (active)
